Assay results: PubChem BioAssay (NCI)
This is part of a sample that, as a whole, favours compounds with a hit. Of some 79,000 tested, about 15% had one in any assay. Activity calls are given as the source filed them. No stated cut-off is given here; in the data, active means growth inhibition above about 70%; inactive means the rest.

Assays:
[1] = NCI Yeast Anticancer Drug Screen. Data for the rad52 strain (AID 147);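 further: 0% = growth of vehicle-treated control cultures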; conditions: S. cerevisiae rad52 mutant growth inhibition, active compounds read high
Method in brief: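 The repair-mutant yeast strain was incubated with compounds, then growth was read and inhibition derived relative to vehicle.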

[2] = NCI Yeast Anticancer Drug Screen. Data for the wt1 strain (AID 149);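 further: 0% = growth of vehicle-treated wt1 cultures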; conditions: S. cerevisiae wt1 strain (SPY 50644) growth inhibition, active compounds read high
Method in brief: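 Readout: yeast growth inhibition, normalised to vehicle controls, in the wt1 strain exposed to test compounds.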

[3] = NCI Yeast Anticancer Drug Screen. Data for the rad50EPP+ strain (AID 151);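 further: 0% = growth of vehicle-treated control cultures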; conditions: S. cerevisiae rad50 mutant strain, active compounds read high
Method in brief: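 Vehicle-normalised growth inhibition; rad50EPP+ yeast strain, altered in DNA damage repair, compound-treated.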

[4] = NCI Yeast Anticancer Drug Screen. Data for the mgt1 strain (AID 153); conditions: S. cerevisiae mgt1 mutant growth inhibition, active compounds read high
Method in brief: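 Vehicle-normalized growth inhibition is determined in mgt1 yeast, a strain selected for a defined alteration in DNA repair or cell cycle control.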

[5] = NCI Yeast Anticancer Drug Screen. Data for the rad50 strain (AID 155);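 further: 0% = growth of vehicle-only cultures of the same strain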; conditions: S. cerevisiae rad50 strain growth inhibition, active compounds read high
Method in brief: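 Compounds were tested on a yeast strain with an engineered DNA damage repair alteration; the reported value is growth inhibition normalised to vehicle treatment.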

[6] = NCI Yeast Anticancer Drug Screen. Data for the mec2-1 strain (AID 157); conditions: S. cerevisiae mec2-1 strain, active compounds read high
Method in brief: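 Mutant yeast (mec2-1) grown with compound; growth inhibition relative to vehicle control reported.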

[7] = NCI Yeast Anticancer Drug Screen. Data for the rad14 strain (AID 159);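 further: 0% = growth of vehicle-treated control cultures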; conditions: S. cerevisiae rad14 strain growth inhibition, active compounds read high
Method in brief: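 Compound-treated yeast with a defined DNA-repair lesion; growth inhibition normalised to vehicle-treated cultures.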

[8] = NCI Yeast Anticancer Drug Screen. Data for the sgs1 mgt1 strain (AID 161);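 further: 0% = growth of cultures given vehicle only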; conditions: S. cerevisiae sgs1 mgt1 strain, active compounds read high
Method in brief: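 Compounds are added to genetically altered yeast, and growth is compared with cultures given vehicle alone to give percent inhibition.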

[9] = NCI Yeast Anticancer Drug Screen. Data for the CLN2oe strain (AID 163);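 further: 0% = growth of vehicle-only control cultures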; conditions: S. cerevisiae CLN2oe strain, active compounds read high
Method in brief: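 Compounds are applied to yeast harbouring a defined cell-cycle control change; reduced growth compared with vehicle-treated controls gives the value.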

[10] = NCI Yeast Anticancer Drug Screen. Data for the cln2 rad14 strain (AID 165);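 further: 0% = growth equal to vehicle treated cultures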; conditions: S. cerevisiae cln2 rad14 strain, active compounds read high
Method in brief: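 Readout is yeast growth inhibition versus vehicle-treated controls, using a strain with cln2 and rad14 alterations exposed to compound.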

[11] = NCI Yeast Anticancer Drug Screen. Data for the bub3 strain (AID 167); conditions: S. cerevisiae bub3 mutant strain, active compounds read high
Method in brief: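 Growth of a checkpoint-deficient yeast mutant is measured after compound exposure. Values represent inhibition relative to vehicle.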

[12] = NCI Yeast Anticancer Drug Screen. Data for the wt2 strain (AID 169);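 further: 0% = growth of vehicle-treated yeast cultures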; conditions: S. cerevisiae wt2 strain growth inhibition, active compounds read high
Method in brief: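 Against vehicle-treated controls, the growth of yeast exposed to each compound was compared, and the inhibition was recorded.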

[13] = NCI Yeast Anticancer Drug Screen. Data for the mlh1 strain (AID 171);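 further: 0% = growth of vehicle-treated control cultures of the same strain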; conditions: S. cerevisiae mlh1 strain growth inhibition, active compounds read high
Method in brief: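 Measured: yeast growth. Reference: vehicle-treated controls. Organism: strain with a defined alteration affecting DNA damage repair or cell cycle control, treated with compound.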

[14] = NCI Yeast Anticancer Drug Screen. Data for the sgs1 strain (AID 173);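 further: 0% = growth of vehicle-only control cultures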; conditions: S. cerevisiae sgs1 mutant, active compounds read high
Method in brief: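 Each compound was added to cultures of the altered yeast strain. Growth was recorded, and inhibition was derived by comparison with vehicle controls.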

[15] = NCI Yeast Anticancer Drug Screen. Data for the mlh1 rad18 strain (AID 175); conditions: S. cerevisiae mlh1 rad18 strain growth inhibition, active compounds read high
Method in brief: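 Genetically defined yeast (DNA repair-deficient) exposed to compounds; growth inhibition determined relative to vehicle.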

[16] = NCI Yeast Anticancer Drug Screen. Data for the rad18 strain (AID 177); conditions: S. cerevisiae rad18 mutant growth inhibition, active compounds read high
Method in brief: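 Vehicle-treated cultures served as the baseline for scoring compound-induced growth inhibition in DNA-repair-mutant yeast.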

[17] = at 5.0 µM (retest, dose inferred, filed as 0.5)
[18] = at 50.0 µM (retest, dose inferred, filed as 5.0)

Measured: growth inhibition

O=C(NCCNCCNC(=O)c1cc(-c2ccccc2)nc2ccccc12)c1cc(-c2ccccc2)nc2ccccc12
active: [6]; at 50.0 µM 96.3% | [10]; at 50.0 µM 90.3% | [11]; at 50.0 µM 97.8%
inactive: [1]; at 1.2 µM -3% | [1]; at 3.7 µM -3% | [1]; at 11.0 µM -3% | [1]; at 33.0 µM -5% | [1]; at 100.0 µM 41% | [2]; at 1.2 µM -2% | [2]; at 3.7 µM -2% | [2]; at 11.0 µM -3% | [2]; at 33.0 µM -2% | [2]; at 100.0 µM 6% | [3]; at 1.2 µM -1% | [3]; at 3.7 µM 2% | [3]; at 11.0 µM 3% | [3]; at 33.0 µM 9% | [3]; at 100.0 µM 9% | [4]; at 1.2 µM -2% | [4]; at 3.7 µM -1% | [4]; at 11.0 µM -2% | [4]; at 33.0 µM 0% | [4]; at 100.0 µM 1% | [5]; at 1.2 µM -3% | [5]; at 3.7 µM -2% | [5]; [17] -11% | [5]; at 11.0 µM -4% | [5]; at 33.0 µM -2% | [5]; [18] 28% | [5]; at 50.0 µM 31.6% | [5]; at 100.0 µM 1% | [6]; at 1.2 µM -3% | [6]; at 3.7 µM -3% | [6]; [17] -11% | [6]; at 11.0 µM -1% | [6]; at 33.0 µM -2% | [6]; [18] 40% | [6]; at 100.0 µM 5% | [7]; at 1.2 µM -3% | [7]; at 3.7 µM -1% | [7]; at 11.0 µM -2% | [7]; at 33.0 µM 4% | [7]; at 100.0 µM 4% | [8]; [17] 9% | [8]; [18] 7% | [8]; at 50.0 µM 21.6% | [9]; at 1.2 µM -2% | [9]; at 3.7 µM -2% | [9]; at 11.0 µM -3% | [9]; at 33.0 µM -5% | [9]; at 100.0 µM 45% | [10]; [17] -4% | [10]; [18] 45% | [11]; at 1.2 µM -2% | [11]; at 3.7 µM -1% | [11]; [17] 2% | [11]; at 11.0 µM -1% | [11]; at 33.0 µM -5% | [11]; [18] 58% | [11]; at 100.0 µM -2% | [12]; at 1.2 µM -2% | [12]; at 3.7 µM -2% | [12]; at 11.0 µM -1% | [12]; at 33.0 µM -2% | [12]; at 100.0 µM 4% | [13]; at 1.2 µM -2% | [13]; at 3.7 µM 1% | [13]; at 11.0 µM -2% | [13]; at 33.0 µM -2% | [13]; at 100.0 µM -1% | [14]; at 1.2 µM -2% | [14]; at 3.7 µM 0% | [14]; at 11.0 µM 0% | [14]; at 33.0 µM 0% | [14]; at 100.0 µM 22% | [15]; [17] 7% | [15]; [18] 66% | [15]; at 50.0 µM 50.6% | [16]; at 1.2 µM -3% | [16]; at 3.7 µM -4% | [16]; at 11.0 µM -3% | [16]; at 33.0 µM -2% | [16]; at 100.0 µM -1%

COC(=O)C1=C(C(=O)OC)CC(n2nnc(C(=O)OC)c2C(=O)OC)=CC1
inactive: [1]; at 1.2 µM -1% | [1]; at 3.7 µM 1% | [1]; at 11.0 µM 2% | [1]; at 33.0 µM 0% | [1]; at 100.0 µM -2% | [2]; at 1.2 µM 0% | [2]; at 3.7 µM 0% | [2]; at 11.0 µM -1% | [2]; at 33.0 µM -1% | [2]; at 100.0 µM -2% | [3]; at 1.2 µM -2% | [3]; at 3.7 µM -2% | [3]; at 11.0 µM -3% | [3]; at 33.0 µM -3% | [3]; at 100.0 µM 1% | [4]; at 1.2 µM -1% | [4]; at 3.7 µM 1% | [4]; at 11.0 µM -2% | [4]; at 33.0 µM -2% | [4]; at 100.0 µM -6% | [5]; at 1.2 µM -1% | [5]; at 3.7 µM -3% | [5]; [17] -1% | [5]; at 11.0 µM -3% | [5]; at 33.0 µM -2% | [5]; [18] 0% | [5]; at 50.0 µM 43.4% | [5]; at 100.0 µM -4% | [6]; at 1.2 µM -4% | [6]; at 3.7 µM -6% | [6]; [17] -1% | [6]; at 11.0 µM -5% | [6]; at 33.0 µM -4% | [6]; [18] -1% | [6]; at 50.0 µM 1.2% | [6]; at 100.0 µM -9% | [7]; at 1.2 µM 0% | [7]; at 3.7 µM 3% | [7]; at 11.0 µM 4% | [7]; at 33.0 µM 3% | [7]; at 100.0 µM 1% | [8]; [17] 6% | [8]; [18] -6% | [8]; at 50.0 µM 0.5% | [9]; at 1.2 µM -7% | [9]; at 3.7 µM -3% | [9]; at 11.0 µM -4% | [9]; at 33.0 µM -1% | [9]; at 100.0 µM -7% | [10]; [17] -2% | [10]; [18] -2% | [10]; at 50.0 µM -9.5% | [11]; at 1.2 µM -4% | [11]; at 3.7 µM -4% | [11]; [17] -1% | [11]; at 11.0 µM -3% | [11]; at 33.0 µM -6% | [11]; [18] 1% | [11]; at 50.0 µM -4.1% | [11]; at 100.0 µM -2% | [12]; at 1.2 µM -1% | [12]; at 3.7 µM -2% | [12]; at 11.0 µM -1% | [12]; at 33.0 µM -2% | [12]; at 100.0 µM -3% | [13]; at 1.2 µM -1% | [13]; at 3.7 µM -2% | [13]; at 11.0 µM -2% | [13]; at 33.0 µM -1% | [13]; at 100.0 µM -3% | [14]; at 1.2 µM -1% | [14]; at 3.7 µM -1% | [14]; at 11.0 µM -2% | [14]; at 33.0 µM -2% | [14]; at 100.0 µM 0% | [15]; [17] -2% | [15]; [18] 44% | [15]; at 50.0 µM 4.4% | [16]; at 1.2 µM 0% | [16]; at 3.7 µM 1% | [16]; at 11.0 µM 0% | [16]; at 33.0 µM -1% | [16]; at 100.0 µM 1%
